Substitutions are numbered along the chain they refer to. Whole data set: some 9,900 sequences, median “r (bound/input frequency ratio)” near 0.7, cut for the highest 2% near 6.5. Many of the other results were omitted from the sample, so the highest values are more common in it than they were.
B1: ENSMUSG00000031028.245|Tub (ssRNA)
RNA: GGGAGUUCUACAGUCCGACGAUCGCUUCGAUAUCCGCAUGCUAGCCCUCCAUUGGGAUGGCACCACUCAUCUGGUGGGCUUGGGAACUCCAAGCUCUUGCCUGUGUGCCAUCUGUGAGAAGCUUCUUGGAGCUGAGACACCAGAGGGAAGCAAAGAGCAUUUAGACAUUGCUUUUUGCUUUGAAAUAGAUAUGUUUGGAAACGCUAAGUAGAAGUUUAAAAAGUAGAGUCAUGUAGAGUCAUGCUUUGAAUAUGUGGGUCAUGCUUUAGAUAUGAAGAGGCUAUGCAGGUAAGGAGGCUGGAUCUCUUGCGGUCGCACUAGUGUGGAAUUCUCGGGUGUCAAGG
B2: ENSMUSG00000028439.189|Fam219a|1:11;21:28 (ssRNA)
RNA: GGGAGUUCUACAGUCCGACGAUCGCUUCGAUAUCCGCAUGCUAACACACACACAUGUACCCGACACACACAUGAGCCUAUCUGUCCAGGGAACCAGAUUGGUGUCCGAGAUGAGGAAAUGGCUGUGGCCUGGGAAAUCAGUGAGAGGCCGCUUGGGAAUGAGAAUGCAGUGGACUGAAAGCACAGCCUGGCCAUCUGGAACCUGGGUUCUGGUCCCAGCCUCGGCAUUCUCCCUGAGCUCCUAAGCAAUUCCCAGGCUUCUCUAGGGCUUCAGUUCUCACAACUGGAAAAUAAAGAGUAGCUGCUCUUGCGGUCGCACUAGUGUGGAAUUCUCGGGUGUCAAGG
B3: ENSMUSG00000031028.94|Tub (ssRNA)
RNA: GGGAGUUCUACAGUCCGACGAUCGCUUCGAUAUCCGCAUGCUAAGCUCUGGUGGUCAGCAGAAAGCACUCCCACUUCAAAAGGGCCCAUUAGGCCCAAAGGGGGUUAGGAGUGGUAGGGAUAGGUGCGUGGCAGGUCCCUGCUAGGAUUGCAGGGGCCUGGCCAUGUGUAUUAGCUGGAGGCUUAGAAUGCUAGCUCAUUUGUUGCUACAGAUUUGCCCAGUGCUUGCACACGUAAGAACCCAGCUCUCAAGGCCAAAUAUCUGAGUGGAUGGGGAUGAUAGGAGUCAUCCAGUAGACUCCCUCUCUUGCGGUCGCACUAGUGUGGAAUUCUCGGGUGUCAAGG
B4: ENSMUSG00000058297.426|Spock2 (ssRNA)
RNA: GGGAGUUCUACAGUCCGACGAUCGCUUCGAUAUCCGCAUGCUAGUGGCAGGCCCCAGGGGUCCAGAAGUUUGUCCCUCUCUAAAACGCUCCCCACCCCAUACUGCUUUUCACCCCACUGAGACCGAGUCCCACAAAGGUAGGCAGAACAGCUGUUCCUGGUGGGGCUGAAGGUUCCCAAGUAGCUUCUAGUUAAGCAAGCUUCGUGUUUCCUCAGGAGCAAGGUCACACAGGUCAGAUUAUUGUCGGUCCUGCGGGCCUCAUCCUUGAAUAAGCUGCCUGCCCAGUUCCUCCAUCCGUGUUCCCUCUUGCGGUCGCACUAGUGUGGAAUUCUCGGGUGUCAAGG
B5: ENSMUSG00000061578.1451|Ksr2|37:41;132:136 (ssRNA)
RNA: GGGAGUUCUACAGUCCGACGAUCGCUUCGAUAUCCGCAUGCUAGAUGGAUGGGUGAUGGAUGGGUAAAUGAAUGGAUAGCAUACUGAAUGAAUGGAUGAUGGAUGAAUGGAUGGGUAGGUGGGUAGAUAGGUAUAUGAAUGAAUGGAUGAAUGGAUGGGUGAAUGGAUGGAUAGCAUACUGAAUAAAUGGAUGGAUGGAUGGAUUGAUUUGUGAAUGAAUGGAUGAAUGGAUGGGUAGGUGGGUGGAUGCAUAGGCAAGUAGAUGAAUGAAUAUGUGGGUAGAAGGGUGAGUGGGUGGAUGAACUCUUGCGGUCGCACUAGUGUGGAAUUCUCGGGUGUCAAGG
B6: ENSMUSG00000061578.1445|Ksr2 (ssRNA)
RNA: GGGAGUUCUACAGUCCGACGAUCGCUUCGAUAUCCGCAUGCUAGAUGGAUGAGUGAGUGGAUAGGUAGGUAUAUAAAUGGAUGGAUGGGUGAUGGAUGGGUAAAUGAAUGGAUAGGUAUGUGAAUGAAUGGAUGAUGGAUGAAUGGAUGGGUAGGUGGGUAGAUAGGUAUAUGAAUGAAUGGAUGAAUGGAUGGGUGAAUGGAUGGAUAGGUAUGUGAAUAAAUGGAUGGAUGGAUGGAUUGAUUUGUGAAUGAAUGGAUGAAUGGAUGGGUAGGUGGGUGGAUGCAUAGGCAAGUAGAUGAACUCUUGCGGUCGCACUAGUGUGGAAUUCUCGGGUGUCAAGG
B7: ENSMUSG00000061578.1440|Ksr2 (ssRNA)
RNA: GGGAGUUCUACAGUCCGACGAUCGCUUCGAUAUCCGCAUGCUAUAGAUGCCAAUCAGGAAGGCAAGUAGGAUGGAUGGAUGAGUGAGUGGAUAGGUAGGUAUAUAAAUGGAUGGAUGGGUGAUGGAUGGGUAAAUGAAUGGAUAGGUAUGUGAAUGAAUGGAUGAUGGAUGAAUGGAUGGGUAGGUGGGUAGAUAGGUAUAUGAAUGAAUGGAUGAAUGGAUGGGUGAAUGGAUGGAUAGGUAUGUGAAUAAAUGGAUGGAUGGAUGGAUUGAUUUGUGAAUGAAUGGAUGAAUGGAUGGGUACUCUUGCGGUCGCACUAGUGUGGAAUUCUCGGGUGUCAAGG
B8: ENSMUSG00000061578.1444|Ksr2 (ssRNA)
RNA: GGGAGUUCUACAGUCCGACGAUCGCUUCGAUAUCCGCAUGCUAAGGAUGGAUGGAUGAGUGAGUGGAUAGGUAGGUAUAUAAAUGGAUGGAUGGGUGAUGGAUGGGUAAAUGAAUGGAUAGGUAUGUGAAUGAAUGGAUGAUGGAUGAAUGGAUGGGUAGGUGGGUAGAUAGGUAUAUGAAUGAAUGGAUGAAUGGAUGGGUGAAUGGAUGGAUAGGUAUGUGAAUAAAUGGAUGGAUGGAUGGAUUGAUUUGUGAAUGAAUGGAUGAAUGGAUGGGUAGGUGGGUGGAUGCAUAGGCAAGUACUCUUGCGGUCGCACUAGUGUGGAAUUCUCGGGUGUCAAGG
B9: ENSMUSG00000061578.1446|Ksr2 (ssRNA)
RNA: GGGAGUUCUACAGUCCGACGAUCGCUUCGAUAUCCGCAUGCUAUGAGUGAGUGGAUAGGUAGGUAUAUAAAUGGAUGGAUGGGUGAUGGAUGGGUAAAUGAAUGGAUAGGUAUGUGAAUGAAUGGAUGAUGGAUGAAUGGAUGGGUAGGUGGGUAGAUAGGUAUAUGAAUGAAUGGAUGAAUGGAUGGGUGAAUGGAUGGAUAGGUAUGUGAAUAAAUGGAUGGAUGGAUGGAUUGAUUUGUGAAUGAAUGGAUGAAUGGAUGGGUAGGUGGGUGGAUGCAUAGGCAAGUAGAUGAAUGAAUACUCUUGCGGUCGCACUAGUGUGGAAUUCUCGGGUGUCAAGG
B10: ENSMUSG00000061578.1442|Ksr2 (ssRNA)
RNA: GGGAGUUCUACAGUCCGACGAUCGCUUCGAUAUCCGCAUGCUAAGGAAGGCAAGUAGGAUGGAUGGAUGAGUGAGUGGAUAGGUAGGUAUAUAAAUGGAUGGAUGGGUGAUGGAUGGGUAAAUGAAUGGAUAGGUAUGUGAAUGAAUGGAUGAUGGAUGAAUGGAUGGGUAGGUGGGUAGAUAGGUAUAUGAAUGAAUGGAUGAAUGGAUGGGUGAAUGGAUGGAUAGGUAUGUGAAUAAAUGGAUGGAUGGAUGGAUUGAUUUGUGAAUGAAUGGAUGAAUGGAUGGGUAGGUGGGUGGAUGCUCUUGCGGUCGCACUAGUGUGGAAUUCUCGGGUGUCAAGG
B11: ENSMUSG00000061578.1448|Ksr2 (ssRNA)
RNA: GGGAGUUCUACAGUCCGACGAUCGCUUCGAUAUCCGCAUGCUAUAGGUAGGUAUAUAAAUGGAUGGAUGGGUGAUGGAUGGGUAAAUGAAUGGAUAGGUAUGUGAAUGAAUGGAUGAUGGAUGAAUGGAUGGGUAGGUGGGUAGAUAGGUAUAUGAAUGAAUGGAUGAAUGGAUGGGUGAAUGGAUGGAUAGGUAUGUGAAUAAAUGGAUGGAUGGAUGGAUUGAUUUGUGAAUGAAUGGAUGAAUGGAUGGGUAGGUGGGUGGAUGCAUAGGCAAGUAGAUGAAUGAAUAUGUGGGUAGAAGCUCUUGCGGUCGCACUAGUGUGGAAUUCUCGGGUGUCAAGG
B12: ENSMUSG00000061578.1441|Ksr2 (ssRNA)
RNA: GGGAGUUCUACAGUCCGACGAUCGCUUCGAUAUCCGCAUGCUACCAAUCAGGAAGGCAAGUAGGAUGGAUGGAUGAGUGAGUGGAUAGGUAGGUAUAUAAAUGGAUGGAUGGGUGAUGGAUGGGUAAAUGAAUGGAUAGGUAUGUGAAUGAAUGGAUGAUGGAUGAAUGGAUGGGUAGGUGGGUAGAUAGGUAUAUGAAUGAAUGGAUGAAUGGAUGGGUGAAUGGAUGGAUAGGUAUGUGAAUAAAUGGAUGGAUGGAUGGAUUGAUUUGUGAAUGAAUGGAUGAAUGGAUGGGUAGGUGGGCUCUUGCGGUCGCACUAGUGUGGAAUUCUCGGGUGUCAAGG
B13: ENSMUSG00000061578.1443|Ksr2|85:89;180:184 (ssRNA)
RNA: GGGAGUUCUACAGUCCGACGAUCGCUUCGAUAUCCGCAUGCUAGCAAGUAGGAUGGAUGGAUGAGUGAGUGGAUAGGUAGGUAUAUAAAUGGAUGGAUGGGUGAUGGAUGGGUAAAUGAAUGGAUAGCAUACUGAAUGAAUGGAUGAUGGAUGAAUGGAUGGGUAGGUGGGUAGAUAGGUAUAUGAAUGAAUGGAUGAAUGGAUGGGUGAAUGGAUGGAUAGCAUACUGAAUAAAUGGAUGGAUGGAUGGAUUGAUUUGUGAAUGAAUGGAUGAAUGGAUGGGUAGGUGGGUGGAUGCAUAGGCUCUUGCGGUCGCACUAGUGUGGAAUUCUCGGGUGUCAAGG
B14: ENSMUSG00000061578.1444|Ksr2|79:83;174:178 (ssRNA)
RNA: B8 RNA with G122C, U123A, A124U, U125A, G126C, G217C, U218A, A219U, U220A, G221C
B15: ENSMUSG00000061578.1439|Ksr2 (ssRNA)
RNA: GGGAGUUCUACAGUCCGACGAUCGCUUCGAUAUCCGCAUGCUAUUGAUUUAGAUGCCAAUCAGGAAGGCAAGUAGGAUGGAUGGAUGAGUGAGUGGAUAGGUAGGUAUAUAAAUGGAUGGAUGGGUGAUGGAUGGGUAAAUGAAUGGAUAGGUAUGUGAAUGAAUGGAUGAUGGAUGAAUGGAUGGGUAGGUGGGUAGAUAGGUAUAUGAAUGAAUGGAUGAAUGGAUGGGUGAAUGGAUGGAUAGGUAUGUGAAUAAAUGGAUGGAUGGAUGGAUUGAUUUGUGAAUGAAUGGAUGAAUGGACUCUUGCGGUCGCACUAGUGUGGAAUUCUCGGGUGUCAAGG
B16: ENSMUSG00000061578.1450|Ksr2 (ssRNA)
RNA: GGGAGUUCUACAGUCCGACGAUCGCUUCGAUAUCCGCAUGCUAUAAAUGGAUGGAUGGGUGAUGGAUGGGUAAAUGAAUGGAUAGGUAUGUGAAUGAAUGGAUGAUGGAUGAAUGGAUGGGUAGGUGGGUAGAUAGGUAUAUGAAUGAAUGGAUGAAUGGAUGGGUGAAUGGAUGGAUAGGUAUGUGAAUAAAUGGAUGGAUGGAUGGAUUGAUUUGUGAAUGAAUGGAUGAAUGGAUGGGUAGGUGGGUGGAUGCAUAGGCAAGUAGAUGAAUGAAUAUGUGGGUAGAAGGGUGAGUGGGUGCUCUUGCGGUCGCACUAGUGUGGAAUUCUCGGGUGUCAAGG

Biological target: TDP-43 (Homo sapiens, UniProt Q13148 1-414)
Sequence (Q13148 whole entry): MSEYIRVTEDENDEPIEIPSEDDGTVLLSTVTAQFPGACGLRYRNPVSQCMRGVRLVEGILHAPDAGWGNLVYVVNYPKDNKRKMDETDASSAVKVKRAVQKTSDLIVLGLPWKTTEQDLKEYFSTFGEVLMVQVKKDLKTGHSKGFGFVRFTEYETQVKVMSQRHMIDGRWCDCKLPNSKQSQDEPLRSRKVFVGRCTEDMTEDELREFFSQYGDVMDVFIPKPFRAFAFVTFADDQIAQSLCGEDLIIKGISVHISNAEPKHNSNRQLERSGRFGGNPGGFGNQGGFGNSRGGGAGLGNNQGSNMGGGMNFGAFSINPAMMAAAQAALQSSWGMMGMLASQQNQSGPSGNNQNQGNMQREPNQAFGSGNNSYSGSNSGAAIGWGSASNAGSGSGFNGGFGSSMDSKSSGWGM
Test: RNA Bind-n-Seq with designed 260-mer pool; 25 mM Tris-HCl, 150 mM KCl, 3 mM MgCl2, BSA (printed 500 mg/mL), 20 units/mL SUPERase IN; pH not stated; 500 nM RNA pool, 1 h, 4 C; TDP-43 5, 50, 500 nM; high values mean tight binding
Conditions: protein: recombinant; tags: SBP (GST cleaved off with PreScission; pGEX-GST-SBP)
Procedure, shortened: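 Streptavidin beads captured recombinant SBP-tagged TDP-43 at 5, 50 or 500 nM, and the beads were incubated for 1 h at 4 °C with 500 nM of an in vitro-transcribed pool of 260-nt 3′ UTR oligos in 25 mM Tris-HCl, 150 mM KCl, 3 mM MgCl2, BSA and SUPERase IN. After washing, bound RNA was eluted with biotin, reverse transcribed, PCR-amplified and sequenced. Binding is reported as R, the mapped-read-normalized abundance of each oligo in the bound sample divided by its abundance in the input. Two independent protein batches served as duplicates.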

| Binder | binding signal |
| --- | --- |
| B1 | 2.93 R (bound/input frequency ratio) |
| B2 | 0.604 R (bound/input frequency ratio) |
| B3 | 0.759 R (bound/input frequency ratio) |
| B4 | 0.272 R (bound/input frequency ratio) |
| B5 | 5.32 R (bound/input frequency ratio) |
| B6 | 4.8 R (bound/input frequency ratio) |
| B7 | 11.5 R (bound/input frequency ratio) |
| B8 | 3.7 R (bound/input frequency ratio) |
| B9 | 11 R (bound/input frequency ratio) |
| B10 | 7.5 R (bound/input frequency ratio) |
| B11 | 6.14 R (bound/input frequency ratio) |
| B12 | 5.22 R (bound/input frequency ratio) |
| B13 | 6.75 R (bound/input frequency ratio) |
| B14 | 5.84 R (bound/input frequency ratio) |
| B15 | 6.02 R (bound/input frequency ratio) |
| B16 | 4.15 R (bound/input frequency ratio) |

— paper PMC12864922, “TDP-43 directly inhibits mRNA accumulation in neurites through modulation of mRNA stability”
